Test results from PubChem BioAssay AID642 (Vanderbilt High Throughput Screening Facility, 2007).
In all, about 2,200 compounds went through this assay and about 2,000 (91%) were called active. So high a share suggests a set chosen from earlier hits. Only a sample is shown. A number with no mark means an inactive call.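 Rule for the calls: active = luminescence in either of two replicates above the same-plate mean plus 3 SD of the low-dose dopamine control; inactive = the rest.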

Target: D(1A) dopamine receptor (Homo sapiens) (UniProt P21728)
Assay: D1 receptor positive allosteric modulators, retest, confirmation, cell-based, HEK293 D1, CRE-luciferase, duplicate (AID 642)
Settings: dopamine EC30 potentiation, at 10 µM, stronger effect = higher value

D(1A) dopamine receptor (Homo sapiens), sequence (P21728 whole entry, looked up): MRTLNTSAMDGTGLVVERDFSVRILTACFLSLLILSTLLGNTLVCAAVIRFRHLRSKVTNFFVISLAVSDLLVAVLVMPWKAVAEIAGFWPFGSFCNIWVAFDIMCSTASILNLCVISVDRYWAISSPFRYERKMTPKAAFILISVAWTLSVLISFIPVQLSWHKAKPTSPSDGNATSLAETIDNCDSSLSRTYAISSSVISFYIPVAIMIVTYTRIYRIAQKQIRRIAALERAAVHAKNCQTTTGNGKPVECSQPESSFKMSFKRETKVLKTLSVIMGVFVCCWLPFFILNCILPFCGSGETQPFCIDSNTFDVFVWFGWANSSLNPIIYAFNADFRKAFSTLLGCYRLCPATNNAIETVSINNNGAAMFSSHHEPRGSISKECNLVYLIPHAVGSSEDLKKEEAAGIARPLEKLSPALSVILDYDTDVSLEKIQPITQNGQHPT

| SMILES | luminescence |
| --- | --- |
| N#CCSc1nc2ccccc2c(=O)n1-c1ccccc1 | 19300 (active) |
| O/N=C(\c1ccc2c(c1)OCCO2)C1CCCCC1 | 10600 (active) |
| CC(=O)Nc1cccc(Oc2cc(C#N)c(C#N)cc2N2CCOCC2)c1 | 18800 (active) |
| CCCCSc1nc2c(c(=O)n1CC)SC(C)C2 (configuration not stated) | 8100 (active) |
| CCOC(=O)c1c(NC(=O)CSc2nnc(CN3CCOCC3)n2C)sc2c1CCCC2 | 11600 (active) |
| COC(=O)[C@H](C(C)C)n1c(C)c(C(C)=O)c(C(C)=O)c1C | 7760 |
| COC(=O)c1ccccc1NC(=O)C1CCN(S(=O)(=O)c2cc(OC)ccc2OC)CC1 | 13600 (active) |
| N#Cc1nc(Cc2ccccc2)oc1NCCc1ccccc1 | 8810 (active) |
| Cc1ccc(-c2nn(-c3ccccc3)cc2CN(Cc2ccccc2)C(=O)CCC(=O)O)o1 | 9380 (active) |
| COc1ccc(-n2c(Cc3cccn3C)nnc2SCC(=O)Nc2cc(C)cc(C)c2)cc1 | 4890 |
| COc1cc(-c2nn3c(-c4cccc(C)c4)nnc3s2)cc(OC)c1OC | 12800 (active) |
| c1ccc(-c2nnc3n2NC(c2ccc4c(c2)OCO4)S3)cc1 (configuration not stated) | 13600 (active) |
| CN1CCN(CC(O)COCc2ccc3c(c2)OCO3)CC1 (configuration not stated) | 6270 (active) |
| CC1Oc2ccccc2N(Cc2cccnc2)C1=O (configuration not stated) | 10900 (active) |
| CCC(=O)NC(=Nc1nc2ccccc2s1)NC(=O)CC | 18700 (active) |
| COC(=O)Nc1ncc(CN2C(=O)c3ccccc3C2=O)s1 | 9780 (active) |
| N#CCCN1CCN(S(=O)(=O)c2ccc(S(=O)(=O)NC3CCCCC3)cc2)CC1 | 5770 (active) |
| COC(=O)C1=C(C)NC2=C(C(=O)c3ccccc32)C1c1ccc(-c2ccc(C(=O)O)cc2)o1 (configuration not stated) | 12100 (active) |
| CCCCc1c(O)nc2n(c1=O)CCS2 | 4500 |
| O=C(NCc1ccco1)c1cnn2c(C(F)(F)F)cc(-c3ccco3)nc12 | 8660 (active) |
| COc1ccc(-c2n[nH]c(C)c2-c2ccc(OC)c(OC)c2)c(O)c1 | 7480 (active) |
| CCn1cc(C(=O)NCC2COc3ccccc3O2)c2cc(OC)c(OC)cc2c1=O (configuration not stated) | 9310 (active) |
| COc1ccc(CCNc2ncnc3nc[nH]c23)cc1OC | 14700 (active) |

| SMILES | luminescence |
| --- | --- |
| CCOC(=O)c1cc(C)sc1NC(=O)C1CCC1 | 19700 (active) |
| CCOc1ccc2[nH]c(=O)c(C(c3nnnn3CCOC)N3CCOCC3)cc2c1 (configuration not stated) | 5420 |
| C#CCNc1nc(C(C)C)nc2c1nnn2Cc1ccccc1F | 11700 (active) |
| C=CCSc1nc2c(c(=O)[nH]1)C(C(C)C)C(C#N)=C(N)O2 (configuration not stated) | 18500 (active) |
| Cc1cc(C(F)(F)F)nn1-c1nc(-c2ccco2)cc(C(F)(F)F)n1 | 8160 (active) |
| CC1CCN(c2oc(-c3ccccc3F)nc2C#N)CC1 | 8980 (active) |
| COc1ccc(-c2nnc(SCC(=O)NC3CCCCC3)o2)cc1OC | 12200 (active) |
| CC(C)C1C2=C(CC(C)(C)CC2=O)ON1c1ccccc1 (configuration not stated) | 12900 (active) |
| Cc1ccc(C2CC(c3cccc(C)c3)n3nc(N)nc3N2)cc1 (configuration not stated) | 8720 (active) |
| CC1(C)Cc2ccccc2-c2nc(CN3CCOCC3)[nH]c(=O)c21 | 19300 (active) |
| COc1ccc(S(=O)(=O)N(C)CC(=O)Nc2ccc3c(c2)OCCO3)cc1OC | 7550 (active) |
| COc1ccc(CCNC(=O)c2cc3sccc3n2C)cc1OC | 7950 |
| CCCN1Cc2cccc(C(=O)NCc3ccccc3)c2C1=O | 12000 (active) |
| N#Cc1c(N)sc2c1CCN(C(=O)OCc1ccccc1)C2 | 11700 (active) |
| COc1ccc(-c2nnco2)cc1OC | 10800 (active) |
| CCc1ccc2oc(=O)cc(CN3CCCCC3C)c2c1 (configuration not stated) | 10700 (active) |
| CC(=O)c1ccc(Oc2cc(C)nc(-n3nc(C)cc3C)n2)cc1 | 17900 (active) |
| CCOc1ccc(-c2nnn(CC(=O)N3CCN(c4ccc(OC)cc4)CC3)n2)cc1OCC | 9620 (active) |
| Nc1ccc(S(=O)(=O)NC(=O)c2ccccc2)cc1 | 5620 |
| CCOc1ccc2c(c1)cc(CN(C(=O)CC)C1CCCCC1)c1nnnn12 | 16400 (active) |
| FC(F)(F)c1cc(-c2ccco2)nc(N2CCOCC2)n1 | 24200 (active) |
| CCn1nc(C(=O)OCC(=O)N2c3ccccc3CC2C)c2ccccc2c1=O (configuration not stated) | 13900 (active) |
| C=CCn1cnc2scc(-c3ccccc3)c2c1=O | 16400 (active) |

| SMILES | luminescence |
| --- | --- |
| CCOc1ccccc1C1CC(c2ccccc2)Nc2nc(N)nn21 (configuration not stated) | 10100 (active) |
| CCCn1c(=O)c2[nH]c(C3CCCC3)nc2n(CCC)c1=O | 22800 (active) |
| Cc1ccc(S(=O)(=O)c2c(N)n(C)c3nc4ccccc4nc23)cc1 | 11800 (active) |
| CCOc1ccc(Cn2c(SCCCCC#N)nc3c2c(=O)n(C)c(=O)n3C)cc1OCC | 14200 (active) |
| O=C(C1CCC1)N1CCc2cc(S(=O)(=O)NCc3cccnc3)ccc21 | 13000 (active) |
| Cn1c(=O)c2cn(-c3cccc4ccccc34)cc2n(C)c1=O | 8890 (active) |
| COc1ncnc2sc3c(c12)CCCC3 | 9980 (active) |
| CCCn1c(=NC(C)=O)c(C(=O)OCC)cc2c(=O)n3ccccc3nc21 | 9880 (active) |
| CCOc1cccc(-n2nnnc2-c2ccc(OC)cc2)c1 | 10400 (active) |
| CCOC(=O)c1cc2n(c1C)-c1ccccc1C2=O | 9350 (active) |
| COc1ncnc2c1N=C1CC(C)(C)CC(N)=C1S2 | 8600 (active) |
| Oc1ccc(-c2csc(Nc3cccnc3)n2)cc1 | 10600 (active) |
| C/C(Cl)=C\Cn1c(Nc2cccc(C)c2)nc2c1c(=O)n(C)c(=O)n2C | 12000 (active) |
| Cn1c(=O)c2[nH]c(NCC3CCCO3)nc2n(-c2ccccc2)c1=O (configuration not stated) | 8480 (active) |
| c1coc(-c2nc3nc4ccccc4n3nc2-c2ccco2)c1 | 14000 (active) |
| COc1cc(NC(=O)N2CCOCC2)cc(OC)c1 | 7060 |
| Cc1nn(-c2ccccc2)c2c1C(=O)NC(=O)C(C)(C)C2 | 17700 (active) |
| C/C(=C\C(=O)c1ccccc1)Nc1cccc(O)c1 | 3550 (active) |
| Cc1ccc(C2CC(c3cccc(Br)c3)n3nc(N)nc3N2)cc1 (configuration not stated) | 10800 (active) |
| COc1ccc(-c2nnn(Cc3nc(N)nc(N4CCCCC4)n3)n2)cc1 | 12600 (active) |
| Cc1cc(C)c2c(n1)nn1c(-n3ccnc3)cc(C)nc21 | 11600 (active) |
